Assay results from the supplement of paper PMC10849652.
Of roughly 7,900 targets only a part is listed; those with a hit were picked by preference. About 0.6% of all pairs of compound and target were hits. A number with no mark means an inactive call.

Assays:
Assay in all cases: log2 fold change, soluble protein after heating vs DMSO (PISA); higher = thermal stabilisation; K562 cells, 10 uM, 30 min; active = over 0.2 and 3.5 SD of the protein, either way, in both replicates (recomputed)
[1] = compound: C1COCCN1CCN2C3=CC=CC=C3N=C2NC(=O)C4=CC(=CC=C4)[N+](=O)[O-] [IRAK-1-4 Inhibitor I]
Summary of the method: (§1)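 K562 cells (2×10^6 cells/mL) were treated with 10 μM compound for 30 min, and aliquots were heated for 3 min over 48°C-58°C. Pooled aliquots were extracted in PBS with 0.5% NP-40 at 4°C, and the supernatant after 21,000xg for 90 min was measured by TMTpro 16plex LC-MS/MS with channel sums equalised. Reported thermal stability, relative to control samples and from duplicates, is a log2 fold change.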

[2] = compound: C=CC(=O)N1CCC[C@@H](n2nc(-c3ccc(Oc4ccccc4)cc3)c3c(N)ncnc32)C1 [ibrutinib]
Summary of the method: as §1

[3] = compound: CC(=O)c1cnc2ccc(-c3cc(Cl)c(O)c(Cl)c3)nc2c1N[C@H]1CC[C@H](CN(C)C)CC1
Summary of the method: as §1

[4] = compound: CC(C)(C)Cn1c(N)nc2ccc(-c3[nH]c(C(C)(C)C)nc3-c3ccc(F)cc3)nc21 [ralimetinib]
Summary of the method: as §1

[5] = compound: CC(C)(O)CC(=O)NCCn1ccc2ncnc(Nc3ccc(Oc4cccc(C(F)(F)F)c4)c(Cl)c3)c21
Summary of the method: as §1

[6] = compound: CC(C)C1=C2N=C(C=C(N2N=C1)NCC3=CC=CC=C3)NCCCCCCN
Summary of the method: as §1

[7] = compound: CC(C)C[C@@H](C=O)NC(=O)[C@H](CC(C)C)NC(=O)[C@H](CC(C)C)NC(=O)OCc1ccccc1
Summary of the method: as §1

[8] = compound: CC(C)N(C[C@H]1O[C@@H](n2cnc3c(N)ncnc32)[C@H](O)[C@@H]1O)[C@H]1C[C@@H](CCc2nc3cc(C(C)(C)C)ccc3[nH]2)C1 [pinometostat]
Summary of the method: as §1

[9] = compound: CC1=C(C(CC(=O)N1)C2=CC=C(C=C2)C(F)(F)F)C(=O)NC3=C(C=C4C(=C3)C=NN4)F
Summary of the method: as §1

[10] = compound: CC1=C(C=C(C=C1)NC(=O)C2=CC(=CC=C2)N(C)C)NC(=O)C3=CC=C(C=C3)O
Summary of the method: as §1

[11] = compound: CC1=CC=C(C=C1)SC2=C3C=C(SC3=CN=C2)C(=O)N
Summary of the method: as §1

[12] = compound: CC1=NC(=CC=C1)C2=C(N=C(N2)C(C)(C)C)C3=CC4=NC=CN=C4C=C3
Summary of the method: as §1

[13] = compound: CCCCN(Cc1ccc(C(=O)NO)cc1)C(=O)Nc1ccccc1 [Nexturastat A]
Summary of the method: as §1

[14] = compound: CCCS(=O)(=O)Nc1ccc(F)c(C(=O)c2c[nH]c3ncc(-c4ccc(Cl)cc4)cc23)c1F [vemurafenib]
Summary of the method: as §1

[15] = compound: CCCS(=O)(=O)Nc1ccc(F)c(C(=O)c2c[nH]c3ncc(Cl)cc23)c1F
Summary of the method: as §1

[16] = compound: CCN(CC)Cc1ccc2cc(COC(=O)Nc3ccc(C(=O)NO)cc3)ccc2c1 [givinostat]
Summary of the method: as §1

[17] = compound: CCN(CCCOc1ccc2c(Nc3cc(CC(=O)Nc4cccc(F)c4)[nH]n3)ncnc2c1)CCOP(=O)(O)O [barasertib]
Summary of the method: as §1

[18] = compound: CC1=C(C2=C(C=C1)C(=O)C3=CC=CC=C3N2CCCN)C
Summary of the method: as §1

[19] = compound: CC1=C(C=C(C=C1)NC(=O)C2=CC(=CC=C2)C(C)(C)C#N)NC3=CC4=C(C=C3)N=CN(C4=O)C
Summary of the method: as §1

[20] = compound: CCCc1cc(C)[nH]c(=O)c1CNC(=O)c1cc(-c2ccnc(N3CCN(C)CC3)c2)cc2c1cnn2C(C)C
Summary of the method: as §1

Sequence of UniProt O14950 (O14950 whole entry, looked up): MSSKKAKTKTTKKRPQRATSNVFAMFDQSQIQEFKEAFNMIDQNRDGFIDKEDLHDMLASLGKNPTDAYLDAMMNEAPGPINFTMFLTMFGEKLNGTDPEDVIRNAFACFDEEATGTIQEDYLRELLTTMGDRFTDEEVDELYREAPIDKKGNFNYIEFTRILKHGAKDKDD
Sequence of UniProt Q96H55 (Q96H55 whole entry, looked up): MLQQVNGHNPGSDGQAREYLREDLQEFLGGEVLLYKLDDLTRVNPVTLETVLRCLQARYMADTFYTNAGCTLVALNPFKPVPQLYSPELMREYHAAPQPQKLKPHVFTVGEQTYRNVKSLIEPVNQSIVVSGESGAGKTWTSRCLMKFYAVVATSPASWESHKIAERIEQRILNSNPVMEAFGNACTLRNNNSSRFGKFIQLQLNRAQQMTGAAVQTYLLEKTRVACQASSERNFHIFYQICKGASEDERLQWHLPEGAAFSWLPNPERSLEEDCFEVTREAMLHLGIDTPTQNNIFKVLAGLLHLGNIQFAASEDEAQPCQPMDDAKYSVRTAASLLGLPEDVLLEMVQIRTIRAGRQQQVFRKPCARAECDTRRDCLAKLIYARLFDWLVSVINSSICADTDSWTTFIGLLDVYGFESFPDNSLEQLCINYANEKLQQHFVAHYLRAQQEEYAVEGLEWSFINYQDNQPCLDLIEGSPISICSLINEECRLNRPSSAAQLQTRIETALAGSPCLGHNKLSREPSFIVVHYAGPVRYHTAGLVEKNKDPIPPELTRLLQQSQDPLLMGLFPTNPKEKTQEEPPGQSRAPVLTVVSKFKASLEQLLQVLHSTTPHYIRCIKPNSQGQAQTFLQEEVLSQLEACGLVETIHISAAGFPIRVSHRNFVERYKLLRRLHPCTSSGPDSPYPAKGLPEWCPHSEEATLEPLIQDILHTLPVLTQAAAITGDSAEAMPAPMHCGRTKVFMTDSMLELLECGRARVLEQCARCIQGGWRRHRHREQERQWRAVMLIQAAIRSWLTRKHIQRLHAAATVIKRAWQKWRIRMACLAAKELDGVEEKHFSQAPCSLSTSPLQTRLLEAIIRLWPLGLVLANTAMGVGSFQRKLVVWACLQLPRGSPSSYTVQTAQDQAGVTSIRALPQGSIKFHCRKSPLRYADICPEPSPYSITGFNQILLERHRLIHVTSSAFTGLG
Sequence of UniProt Q9BT67 (Q9BT67 whole entry, looked up): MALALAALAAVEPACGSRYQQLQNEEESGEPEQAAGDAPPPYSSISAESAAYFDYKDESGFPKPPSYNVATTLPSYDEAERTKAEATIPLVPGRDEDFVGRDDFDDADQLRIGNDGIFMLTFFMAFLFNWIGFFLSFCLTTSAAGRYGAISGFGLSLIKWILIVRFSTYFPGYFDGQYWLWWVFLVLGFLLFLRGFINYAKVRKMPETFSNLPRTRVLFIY
Sequence of UniProt Q4G0T1 (Q4G0T1 whole entry, looked up): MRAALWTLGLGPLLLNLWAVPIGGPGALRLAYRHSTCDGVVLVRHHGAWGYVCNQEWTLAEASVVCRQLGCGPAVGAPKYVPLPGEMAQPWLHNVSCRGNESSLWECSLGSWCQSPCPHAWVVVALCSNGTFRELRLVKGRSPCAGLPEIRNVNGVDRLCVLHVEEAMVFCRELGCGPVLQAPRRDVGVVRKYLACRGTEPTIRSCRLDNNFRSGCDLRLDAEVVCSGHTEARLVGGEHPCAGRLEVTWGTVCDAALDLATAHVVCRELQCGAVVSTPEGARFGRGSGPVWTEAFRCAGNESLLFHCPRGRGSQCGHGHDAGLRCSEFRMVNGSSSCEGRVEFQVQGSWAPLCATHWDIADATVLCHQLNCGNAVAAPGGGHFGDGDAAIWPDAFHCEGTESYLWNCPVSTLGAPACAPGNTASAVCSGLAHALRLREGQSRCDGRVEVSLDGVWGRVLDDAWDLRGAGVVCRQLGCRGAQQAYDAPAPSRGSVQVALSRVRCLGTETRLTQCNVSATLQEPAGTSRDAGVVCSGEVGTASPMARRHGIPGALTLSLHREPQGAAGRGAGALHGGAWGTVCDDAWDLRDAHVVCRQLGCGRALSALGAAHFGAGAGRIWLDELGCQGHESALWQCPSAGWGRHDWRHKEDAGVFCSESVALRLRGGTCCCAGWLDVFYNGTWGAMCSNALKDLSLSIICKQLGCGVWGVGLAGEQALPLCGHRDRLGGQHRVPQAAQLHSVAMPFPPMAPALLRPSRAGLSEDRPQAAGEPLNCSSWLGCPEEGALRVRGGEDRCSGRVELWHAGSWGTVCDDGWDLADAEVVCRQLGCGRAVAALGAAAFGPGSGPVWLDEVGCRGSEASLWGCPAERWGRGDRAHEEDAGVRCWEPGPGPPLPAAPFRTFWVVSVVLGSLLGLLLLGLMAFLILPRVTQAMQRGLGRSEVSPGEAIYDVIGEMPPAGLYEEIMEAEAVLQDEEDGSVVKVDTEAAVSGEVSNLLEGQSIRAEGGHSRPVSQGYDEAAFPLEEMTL
Sequence of UniProt Q9H3L0 (Q9H3L0 whole entry, looked up): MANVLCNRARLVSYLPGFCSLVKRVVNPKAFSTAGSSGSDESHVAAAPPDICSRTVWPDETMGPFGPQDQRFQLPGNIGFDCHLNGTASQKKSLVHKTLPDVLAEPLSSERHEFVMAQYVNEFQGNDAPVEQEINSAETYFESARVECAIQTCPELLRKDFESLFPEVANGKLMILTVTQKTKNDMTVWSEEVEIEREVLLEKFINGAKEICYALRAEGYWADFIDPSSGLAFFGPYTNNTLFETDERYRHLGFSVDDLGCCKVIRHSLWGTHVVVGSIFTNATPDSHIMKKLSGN
Sequence of UniProt P43246 (P43246 whole entry, looked up): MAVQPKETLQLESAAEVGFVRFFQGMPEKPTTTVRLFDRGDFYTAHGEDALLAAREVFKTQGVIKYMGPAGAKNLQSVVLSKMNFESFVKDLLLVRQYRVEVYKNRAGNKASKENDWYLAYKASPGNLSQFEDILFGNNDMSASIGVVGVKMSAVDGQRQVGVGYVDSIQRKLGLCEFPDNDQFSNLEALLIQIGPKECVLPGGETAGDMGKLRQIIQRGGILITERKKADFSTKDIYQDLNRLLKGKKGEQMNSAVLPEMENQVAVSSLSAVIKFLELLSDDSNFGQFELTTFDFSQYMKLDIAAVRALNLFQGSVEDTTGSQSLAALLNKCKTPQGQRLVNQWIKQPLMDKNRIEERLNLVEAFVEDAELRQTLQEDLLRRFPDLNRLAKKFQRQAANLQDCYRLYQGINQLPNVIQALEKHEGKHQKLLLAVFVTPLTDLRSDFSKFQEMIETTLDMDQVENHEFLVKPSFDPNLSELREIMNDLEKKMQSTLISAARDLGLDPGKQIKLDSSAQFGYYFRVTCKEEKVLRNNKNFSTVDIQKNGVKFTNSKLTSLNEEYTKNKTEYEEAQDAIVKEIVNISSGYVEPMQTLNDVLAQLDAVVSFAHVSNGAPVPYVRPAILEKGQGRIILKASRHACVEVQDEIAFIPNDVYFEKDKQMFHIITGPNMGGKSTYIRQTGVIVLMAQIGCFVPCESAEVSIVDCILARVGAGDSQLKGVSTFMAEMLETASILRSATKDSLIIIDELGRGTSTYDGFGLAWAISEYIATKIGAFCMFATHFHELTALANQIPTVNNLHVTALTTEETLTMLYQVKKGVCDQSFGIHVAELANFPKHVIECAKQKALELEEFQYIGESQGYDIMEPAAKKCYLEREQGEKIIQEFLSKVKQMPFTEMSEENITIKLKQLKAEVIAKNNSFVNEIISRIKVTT
Sequence of UniProt P40261 (P40261 whole entry, looked up): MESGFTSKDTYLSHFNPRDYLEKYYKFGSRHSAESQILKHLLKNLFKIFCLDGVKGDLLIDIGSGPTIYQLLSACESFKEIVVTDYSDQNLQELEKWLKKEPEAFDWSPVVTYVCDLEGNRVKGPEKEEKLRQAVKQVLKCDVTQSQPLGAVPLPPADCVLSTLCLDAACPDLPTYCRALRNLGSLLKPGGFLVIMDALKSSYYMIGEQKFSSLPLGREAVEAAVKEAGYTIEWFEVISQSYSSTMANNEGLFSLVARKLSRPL
Sequence of UniProt Q8IXH7 (Q8IXH7 whole entry, looked up): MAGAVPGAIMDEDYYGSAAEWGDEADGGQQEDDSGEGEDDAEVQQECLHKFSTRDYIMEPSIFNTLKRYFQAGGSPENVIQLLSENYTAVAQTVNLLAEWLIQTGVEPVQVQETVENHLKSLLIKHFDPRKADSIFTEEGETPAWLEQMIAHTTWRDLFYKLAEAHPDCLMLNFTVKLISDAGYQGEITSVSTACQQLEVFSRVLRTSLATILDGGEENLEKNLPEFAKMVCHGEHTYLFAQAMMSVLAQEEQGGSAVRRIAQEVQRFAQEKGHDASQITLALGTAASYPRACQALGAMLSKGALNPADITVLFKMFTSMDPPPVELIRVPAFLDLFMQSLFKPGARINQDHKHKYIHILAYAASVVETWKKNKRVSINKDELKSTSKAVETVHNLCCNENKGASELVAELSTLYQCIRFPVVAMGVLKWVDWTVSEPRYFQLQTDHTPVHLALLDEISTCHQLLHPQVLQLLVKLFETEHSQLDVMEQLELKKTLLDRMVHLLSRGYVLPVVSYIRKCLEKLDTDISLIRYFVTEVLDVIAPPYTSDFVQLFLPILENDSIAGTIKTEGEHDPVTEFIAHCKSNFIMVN
Sequence of UniProt Q9UH92 (Q9UH92 whole entry, looked up): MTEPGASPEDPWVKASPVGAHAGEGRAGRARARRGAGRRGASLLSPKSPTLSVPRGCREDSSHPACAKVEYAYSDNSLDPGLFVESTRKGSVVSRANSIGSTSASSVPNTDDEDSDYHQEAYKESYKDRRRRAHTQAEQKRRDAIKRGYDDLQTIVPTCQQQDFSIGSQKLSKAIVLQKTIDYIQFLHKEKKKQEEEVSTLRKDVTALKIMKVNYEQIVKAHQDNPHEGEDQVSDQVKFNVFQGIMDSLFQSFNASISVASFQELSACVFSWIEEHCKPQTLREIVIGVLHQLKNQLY

Target | log2 fold change [1] | log2 fold change [2] | log2 fold change [3] | log2 fold change [4] | log2 fold change [5] | log2 fold change [6] | log2 fold change [7] | log2 fold change [8] | log2 fold change [9] | log2 fold change [10] | log2 fold change [11] | log2 fold change [12] | log2 fold change [13] | log2 fold change [14] | log2 fold change [15] | log2 fold change [16] | log2 fold change [17] | log2 fold change [18] | log2 fold change [19] | log2 fold change [20]
MYO19 (UniProt Q96H55) | 0.014 | -0.11 | 0.168 | 0.115 | 0.079 | -0.06 | 0.176 | 0.014 | -0.198 | 0.069 | 0.091 | -0.054 | 0.382 | -0.082 | 0.554 (active) | 0.143 | 0.039 | – | – | –
MSH2 (UniProt P43246) | -0.024 | -0.066 | 0.018 | -0.031 | -0.041 | -0.019 | 0.023 | -0.023 | -0.015 | -0.067 | 0.017 | 0.066 | -0.018 | 0.069 | 0.08 | 0.083 | 0.057 | 0.357 (active) | 0.038 | 0.019
MLX (UniProt Q9UH92) | -0.033 | -0.058 | -0.132 | 0.077 | -0.163 | -0.236 | 0.14 | 0.016 | 0.043 | -0.027 | 0.082 | 0 | 0.009 | – | 0.008 | 0.047 | 0.117 | -0.008 | 0.035 | 0.071
NELFCD (UniProt Q8IXH7) | -0.038 | -0.18 | -0.04 | – | -0.394 | 0.101 | – | 0.017 | -0.036 | – | 0.02 | 0.18 | 0.094 | 0.15 | 0.051 | 0.167 | 0 | – | – | –
MRPS17 (UniProt Q9Y2R5) | -0.192 | 0.06 | -0.029 | 0.032 | -0.054 | 0.014 | 0.025 | -0.027 | -0.049 | -0.095 | -0.014 | 0.008 | 0.085 | 0.084 | 0.031 | -0.103 | 0.01 | -0.2 | 0.055 | 0.095
NDFIP1 (UniProt Q9BT67) | -0.135 | -0.083 | 0.146 | 0.084 | -0.401 | -1.2 (active) | 0.302 | 0.048 | 0.241 | -0.125 | – | -0.1 | 0.048 | 0.268 | – | -0.046 | -0.011 | 0.152 | -0.366 | -0.15
MRPL34 (UniProt Q9BQ48) | -0.046 | 0.107 | 0.092 | 0.164 | 0.042 | -0.137 | 0.102 | 0.196 | 0.086 | -0.01 | 0.019 | -0.052 | 0.259 | -0.062 | 0.051 | -0.021 | 0.022 | -0.51 (active) | -0.022 | 0.066
MRPL50 (UniProt Q8N5N7) | -0.036 | 0.052 | 0.036 | 0.315 | -0.001 | -0.014 | -0.203 | -0.01 | 0.04 | -0.04 | 0.175 | -0.031 | 0.208 | 0.034 | 0.244 | 0.05 | -0.057 | 0.16 | -0.09 | -0.058
NAGPA (UniProt Q9UK23) | -0.078 | 0.228 | -0.014 | – | 0.03 | 0.112 | – | 0.052 | 0.083 | – | -0.004 | 0.054 | -0.131 | – | -0.067 | 0.002 | -0.133 | -0.062 | -0.028 | -0.066
MTFR1L (UniProt Q9H019) | 0.04 | 0.048 | -0.052 | -0.005 | 0.014 | -0.412 | 0.047 | 0.003 | 0.041 | -0.006 | 0.008 | -0.122 | -0.027 | 0.048 | 0.116 | 0.031 | -0.026 | -0.05 | 0.082 | –
NNMT (UniProt P40261) | 0.035 | 0.06 | -0.028 | – | -0.026 | -0.026 | – | 0.276 (active) | -0.002 | – | 0.012 | 0.039 | -0.082 | 0.011 | -0.001 | -0.076 | -0.04 | -0.006 | 0.038 | -0.093
NKAP (UniProt Q8N5F7) | 0 | 0.004 | -0.218 | 0.033 | 0.105 | -0.123 | 0.103 | 0.032 | 0.165 | 0.233 | 0.017 | 0.052 | 0.042 | 0.073 | 0.046 | 0.044 | -0.165 | -0.022 | – | 0.15
MSL1 (UniProt Q68DK7) | 0.007 | 0.01 | -0.039 | 0.184 | -0.086 | 0.071 | -0.005 | -0.1 | -0.022 | 0.037 | -0.026 | 0.039 | 0.185 | -0.02 | -0.001 | 0.197 | -0.002 | – | -0.014 | 0.05
MYL12B (UniProt O14950) | 0.047 | 0.043 | 0.067 | 0.143 | -0.013 | 0.005 | -0.015 | 0.011 | -0.045 | -0.015 | 0.014 | 0.007 | -0.005 | 0.039 | 0.054 | -0.023 | 0.014 | -0.004 | 0.005 | 0.136
NA isoform 3 (UniProt Q4G0T1) | 0.007 | -0.1 | -0.146 | -0.118 | – | -0.022 | 0.155 | -0.043 | 0.079 | 0.035 | 0.008 | -0.057 | – | 0.005 | -0.077 | -0.009 | 0.179 | -0.109 | -0.007 | -0.012
MMADHC (UniProt Q9H3L0) | 0.014 | -0.056 | -0.011 | 0.073 | – | 0.039 | 0.076 | 0.182 | -0.118 | 0.001 | -0.078 | -0.078 | – | 0.067 | -0.057 | 0.04 | 0.029 | -0.137 | – | 0.108
MRPS26 (UniProt Q9BYN8) | -0.09 | 0.008 | 0.007 | -0.049 | -0.143 | 0.03 | 0.137 | 0.037 | – | -0.083 | 0.002 | -0.03 | 0.075 | -0.004 | 0.049 | 0.098 | 0.026 | -0.133 | 0.021 | -0.056
